Reference: PubChem BioAssay (Tox21)
Records with an inconclusive call do not appear. The source made the active and inactive calls. Calls follow the shape of the dose curve; as a rule, active = well fitted cell-killing curve with a large enough effect in the repeat runs; inconclusive = weak or mixed curves, or effect the other way; inactive = flat fitted curve, though single readings scatter.

Assay: qHTS assay to identify small molecule antagonists of the estrogen receptor alpha (ER-alpha) signaling pathway using the BG1 cell line in the presence of 0.1 nM 17-beta-estradiol - cell viability counter screen (AID 1259241); also: nearly all actives have a fitted effect of over 40% in size
Settings: VM7Luc4E2 (BG1) viability, CellTiter-Fluor protease, 22 h, 0.1 nM estradiol agonist added; series mostly up to 92.4 µM; activity change, negative = cytotoxicity: at the top concentration
Excerpt: National Center for Advancing Translational Sciences [NCATS]
NIH Chemical Genomics Center [NCGC]
U.S. Environmental Protection Agency [EPA]
National Institutes of Environmental Health Sciences [NIEHS]
National Toxicology Program [NTP]
U.S. Food and Drug Administration [FDA]
Estrogen receptor (ER), a member of the nuclear hormone receptor plays an important role in development, metabolic homeostasis and reproduction. Two subtypes of ER, ER-alpha and ER-beta, have similar expression patterns with some uniqueness in both types. Endocrine disrupting chemicals (EDCs) and their interactions with steroid hormone receptors like ER causes disruption of normal endocrine function. Therefore, it is important to understand the effect of environmental chemicals in ER signaling pathway. For identifying ER antagonists, VM7Luc4E2 cell line was used to screen against Tox21 compound libraries.
VM7Luc4E2 cell line (provided by Denison MS, University of California) endogenously express full-length ER-alpha and is stably transfected with a plasmid containing four estrogen responsive elements (ERE) upstream of a luciferase reporter gene. The current screening for identification of ER-alpha inhibitors against Tox21 compound libraries used lower concentration (0.1 nM) of 17beta-Estradiol as a stimulator. The cytotoxicity of the Tox21 compound libraries against VM7Luc4E2 cell line was tested by measuring live-cell protease activity using CellTiter-Fluor assay in the same wells.
Tox21 Assay Protocol Summary:
VM7Luc4E2 cells were cultured in phenol red free assay medium containing 10% charcoal stripped FBS for 5 days prior to the assay. The cells were dispensed at 4,000 cells/well in 4 uL of assay medium into white wall/solid-bottom 1536-well plates (Corning Life Sciences, Corning, NY) using a Multidrop Combi (ThermoFisher Scientific, Waltham, MA) dispenser. After the assay plates were incubated at 37C and 5% CO2 for 24 hr, 23 nL of compounds dissolved in DMSO, positive controls or DMSO only was transferred to the assay plates by a Pintool station (Kalypsys, San Diego, CA). The transfer of compounds was followed by the addition of 1 uL of 0.1 nM (final concentration) agonist (17beta-Estradiol)/assay medium using a Flying Reagent Dispenser (FRD, Aurora Discovery, San Diego, CA). The plates were incubated at 37C and 5% CO2 for 22 hr. For cytotoxicity assay, 1 uL of CellTiter-Fluor reagent (Promega Corporation, Madison, WI) was added to each well using the FRD and after 30 min incubation at 37C and 5% CO2, The fluorescence intensity was measured using ViewLux plate reader (PerkinElmer, Shelton, CT).
% is scaled to controls: 0 for no effect and ±100 for the full control effect; potency is read from the fitted curve at half-maximal effect.

SMILES	activity change, negative = cytotoxicity	Potency
O=C1OC(OC(=O)c2cccnc2Nc2cccc(C(F)(F)F)c2)c2ccccc21 (stereo not given)	-8.3% [at 42.5 µM] (inactive)	
COc1ccccc1C=O	7.92% (inactive)	
Nc1ncnc2c1ncn2[C@@H]1O[C@H](COP(=O)(O)O)[C@@H](O)[C@H]1O	1.06% [at 42.5 µM] (inactive)	
c1cc2c3c(c1)ccc1cccc(c13)C2	12.6% (inactive)	
O=C1Nc2ccc(Cl)cc2[C@@](C#CC2CC2)(C(F)(F)F)O1	-2.11% [at 42.5 µM] (inactive)	
CC(C)c1ccc(O)c(C(C)C)c1	8.9% (inactive)	
Cc1ccc(N)cc1O		61.1 µM (active)
CCCCCCCCCCCCCCCCCO	-2.67% [at 19 µM] (inactive)	
CC(O)C#CC(C)O (stereo not given)	-3.61% (inactive)	
CCCCCCCC/C=C\CCCCCCCC(=O)NCc1ccc(O)c(OC)c1	-5.02% [at 42.5 µM] (inactive)	
CN1[C@@H]2CC[C@H]1CC(OC(=O)C(CO)c1ccccc1)C2 (stereo not given in full)		inactive
CC1CCCCC1	8.38% (inactive)	
CC1(C)C(=O)N(CO)C(=O)N1CO	0.797% (inactive)	
COC(=O)CC(C)CCC=C(C)C (stereo not given)	-8.67% (inactive)	
O=C1OC(=O)c2ccc3c4c(ccc1c24)C(=O)OC3=O	-2.16% (inactive)	
CCCCCCCC/C=C\CCCCCCCC(=O)N(C)CC(=O)O	0.501% (inactive)	
O=C(O)CCn1c2c(c3ccccc31)C[C@H](NS(=O)(=O)c1ccc(F)cc1)CC2	-4.31% [at 42.5 µM] (inactive)	
CCc1cccc(CC)c1N(COC)C(=O)CS(=O)(=O)O	-1.73% (inactive)	
Cc1cccc(N(C)C)c1	2.39% (inactive)	
O=C(O)Cc1ccc(OCCNC[C@H](O)c2ccccc2)cc1	1.33% [at 42.5 µM] (inactive)	

SMILES	activity change, negative = cytotoxicity	Potency
Clc1ccccc1CN1CCc2sccc2C1	-10.7% [at 42.5 µM] (inactive)	
CCC(C)c1cc([N+](=O)[O-])cc([N+](=O)[O-])c1OC(=O)OC(C)C (stereo not given)		38.6 µM (active)
CCCCCCCC/C=C/CCCOC(C)=O	1.42% (inactive)	
Cc1ccc(CCn2c3c(c4cc(Cl)ccc42)CN(C)CC3)cn1	-1.38% [at 42.5 µM] (inactive)	
CCCCCCCC(C)=O	4.86% (inactive)	
Oc1ccc(-c2ccccc2)c(Cl)c1	-0.877% (inactive)	
CCCCCCCOC(=O)c1ccccc1C(=O)OCCCCCCC	0.98% (inactive)	
CCCCCCS	3.85% (inactive)	
O=C[C@H](O)[C@H](O)[C@H](O)CO	-4.15% (inactive)	
CCCCCCCCCCCCN(CCO)CCO	-1.22% (inactive)	
ClC/C=C\CCl	11.9% (inactive)	
Cc1occc1SSc1ccoc1C	0.0394% (inactive)	
O=C1C=CC(=O)N1c1ccccc1		61.1 µM (active)
CCOC(=O)CC(C)O (stereo not given)	-5.22% (inactive)	
CCOC(=O)COc1ccc(C)cc1	-4.6% (inactive)	
CCOC(OCC)C(=O)c1ccccc1	2.23% (inactive)	
C=CC(=O)OCCC#N	-3.31% (inactive)	
CCCCN(CCCC)CCC(O)c1cc2c(Cl)cc(Cl)cc2c2cc(C(F)(F)F)ccc12 (stereo not given)	0.501% [at 42.5 µM] (inactive)	
COc1cc(C(C)C)c2c(c1)S(=O)(=O)N(COc1cc(=O)n3cccc(OCCN4CCCCC4)c3n1)C2=O	-4.33% [at 19 µM] (inactive)	
Cn1cnc2ncnc(N)c21	8.45% [at 42.5 µM] (inactive)	
